Experimental data published in the supplement of paper PMC3334620.
Whole data set: some 33,000 sequences, median “E-score (-0.5 to 0.5)” near -0.017, cut for the highest 2% near 0.3. This is one part of a sample in which the highest values are shown more often than they occur.

Target: T1, Sut1 (UniProt P53032)
T1 sequence: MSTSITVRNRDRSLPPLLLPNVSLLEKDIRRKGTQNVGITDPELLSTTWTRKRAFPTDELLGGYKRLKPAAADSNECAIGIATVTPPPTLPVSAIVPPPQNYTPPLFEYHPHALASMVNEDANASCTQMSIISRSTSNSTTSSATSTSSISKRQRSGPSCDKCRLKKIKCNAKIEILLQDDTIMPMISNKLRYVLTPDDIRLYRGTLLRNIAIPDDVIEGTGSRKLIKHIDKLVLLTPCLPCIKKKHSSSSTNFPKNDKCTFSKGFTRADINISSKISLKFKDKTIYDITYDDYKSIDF
Experiment: PBM E-score (8-mer binding enrichment) (E-score (-0.5 to 0.5)); higher = stronger / more preferred TF binding
Settings: protein concentration: 200 nM; construct: GST-full length
In short: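 Masliner-normalised scans of fluorescent anti-GST signal were the basis for scoring. That signal came from GST-tagged yeast transcription factors applied at about 100-200 nM to double-stranded universal all-10-mer Agilent arrays on fresh or once-stripped slides. Each ungapped eight-base word, pooled with its reverse complement, received an E-score from the Universal PBM Analysis Suite.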

Sequence	PBM E-score
ACTGTCAA	-0.099
AGAAAGCT	0.126
CAAGTTGC	0.0786
ATTTCCGC	0.156
AATCCGGC	-0.0834
AACCAGTC	0.173
CTCCTCCA	-0.147
GAACCGGA	0.32
CCTATCGC	-0.115
AGACCAAA	0.026
CTTTTATC	0.26
AAAACTAT	0.231
ATATAAAG	0.177
GTAGGCAC	-0.102
AATCCGTC	0.0795
CCTCCGCG	-0.0947
CCCGGAGG	0.0148
CGGTCAAG	-0.09
ATTCGGCC	-0.0211
GCCCGAAA	0.111
CCAAGGAG	-0.0556
TACAGGCA	0.085
GACTCCGA	0.486
CGGACCTA	0.42
ACCAAACC	0.0288
CTAGGCTC	-0.149

Sequence	PBM E-score
AGATGGCA	0.0507
CAATATTA	0.296
GAGACCCC	-0.146
ATATCGGA	0.331
GCAACGCC	-0.114
GCACCGGA	0.338
CGGAATTC	0.323
CGGTCTAG	-0.0195
ACTCGGAG	0.399
GATAAATC	0.26
TGATTTAA	0.3
ATTCCGAC	0.219
AACAGTCA	-0.138
CTTATTTC	0.207
CATGCGTA	-0.0829
TAAAATAA	0.213
AGACCGGA	0.277
ATTTTCCC	-0.105
AGAAAAAG	0.138
CTACAAAC	0.0828
ATCCGAAG	0.101
GAGTCCGC	0.282
AAGTCCCT	-0.131
TCTCCGCA	0.225
CACTAAGG	-0.146
CCGCCGGA	0.223

Sequence	PBM E-score
CAGTTGAA	-0.00817
CGACACTC	0.0434
TGGGTTAA	-0.0031
CTCCGACC	0.391
ACGGAAAC	0.0512
CACCGACC	-0.226
AAACACGT	0.116
TAACCGTA	-0.0185
ATCCGAAT	0.32
ATTTCCGA	0.231
GGCGTCGA	-0.167
CATCTGAG	-0.143
TGTCCTAA	-0.0608
CGTTGCAG	-0.136
CGGGGTTC	0.398
AATCTGGT	0.047
TGAATTCA	0.0862
CATAAGGA	-0.134
GTACGGAA	0.22
AAATTACT	0.234
ATTCCGTA	0.296
ATTATTTC	0.306
AGGCTACG	-0.345
AATACAAG	0.123
GTCCGCAC	0.247
ACCCGGGC	-0.0147

Sequence	PBM E-score
TCCATAGA	0.00973
ACCGATCA	0.12
TAGCATCA	-0.0462
GTATCGGA	0.281
CTTAACAC	-0.122
AATAATTC	0.268
CCCGGAGA	0.374
GATTCCGC	0.0522
AGGGCAGA	-0.348
TCCGAAGA	0.39
AACTATCT	0.0634
CGAAATAA	0.313
ATGCATAC	-0.0233
AACTCACT	-0.151
AAATTGCA	-0.0262
GCCGGACC	0.198
AAATGTAA	0.206
CTTAGCCC	-0.129
AAAACTAA	0.353
CAGCTCCG	0.461
AATACTCC	0.199
CATATTGA	0.0287
AGAATGTC	-0.0101
CGGCGTAG	-0.176
CCCGATCA	-0.133
GATAAACA	0.203

Sequence	PBM E-score
GACAACGA	0.104
GGAAATTA	0.286
CTGAATTC	-0.102
AGAACTCT	0.07
ATTCTCCC	-0.0729
TAAACGTA	0.131
GGCCGGCC	-0.0421
CGATTTCA	0.0969
GTGGCAGA	-0.253
ATATGAGG	-0.0891
ACAGCGTG	-0.171
TCACCCCA	-0.0213
ACCCCGAC	0.273
AAAATAGA	0.319
GTAAAATA	0.145
ACAAGTCC	0.374
CGCCGGAC	0.275
GCCTGTCC	-0.154
CTCGGTGC	-0.02
GGAGCGTA	0.0804
CCTAGCCC	-0.128
AAATAATT	0.338
CACAGTAC	-0.0582
CAAACTCA	0.0357
GATTGAAA	0.303
AATTAATA	0.327

Sequence	PBM E-score
ACCGGAGG	0.133
AGTACTCC	0.325
AAATCCGG	0.36
ATACGGTG	0.0347
CATGGGTC	-0.185
AAATTATG	0.175
CGTAAGAC	-0.071
CATGAGCC	-0.195
ACCCTCTA	-0.245
AGCAAATC	0.142
AAGAGACC	-0.0189
CTTACTAC	0.0954
CCCTCCGC	-0.318
TACGGAAA	0.278
AAATATAT	0.365
ACACGGAG	0.409
CACGGTAA	0.0752
CTCGTTCA	-0.205
AGTTTATA	0.335
ACCTTGCC	-0.0123
ACCGACAC	0.0514
ATGTGCGA	-0.0365
CGGACTTA	0.492
CTCCGTGC	0.321
ATGAGTCA	-0.0351
AGTATATG	0.00722

Sequence	PBM E-score
TACACCCA	0.036
GAACCAGA	-0.185
ATGTCCGA	0.45
GGGACATA	-0.0931
GAATTTAC	0.0497
AGTCCATG	-0.00201
ACTCCGGC	0.489
TCCGGGAA	0.356
CTTTAATC	0.183
AGTGAACA	0.0388
AGGAGAGA	-0.0542
CGACCGGA	0.191
ATAACGGG	0.0139
GTCCCGGA	0.348
CTCAAGCC	-0.126
CTAGGTGA	-0.168
AGTCCAAA	0.169
ACTTCGGG	0.0676
ATAGGTCA	0.0286
GCGGACAA	0.23
TACGCGTA	-0.0808
ACTAAAAG	0.214
ATTAGATA	0.175
ACTCGAGT	0.0517
CGGAGTAC	0.487
GATATTAA	0.285

Sequence	PBM E-score
AAATGATG	0.16
GCCTTGCC	-0.155
ATAAATAG	0.295
CGAAAACC	0.0693
ATTCTCAG	0.00054
GTCCGGCA	0.317
CTCCGCGC	0.327
ATGGAGTA	0.179
AAATAAAG	0.224
CAGTTCTA	-0.125
AGTTAAGA	0.0414
GGTTTATA	0.0479
TAGTTAGA	0.169
AGTCGGAA	0.243
GCGGACCA	0.175
CTAGGAGC	-0.306
ATGCAGCC	-0.0379
GGGCTACC	-0.227
GTCGGAGA	0.325
GTTGTTGA	0.0996
GTACCGGA	0.342
AAAACTCC	0.356
CGTTAAGC	0.125
AGTATCAG	-0.0501
GGGTCCGA	0.295
TGCCGGAA	0.188

Sequence	PBM E-score
CGAAGTCA	-0.081
ACAAGTCA	-0.118
CTGGACTA	-0.0898
AAAGTTCT	0.149
AGTGTATG	0.14
AGCGGAAT	0.0494
ACATCGCC	-0.112
ACATCGGT	-0.034
AAAACTCG	0.199
ACATCTAT	0.17
ACCTCTAG	-0.0682
AGAGTTTA	0.27
GCAACTCA	0.0595
GATTCGCA	0.113
CAGACTCC	0.0916
CAGTTTTA	0.0952
ACCGGACG	0.114
ATATCCAA	0.158
CCATACAA	0.0626
CGGGAGAC	0.132
TCGGACAA	0.367
CAAAATTG	0.0231
CCGCGAAC	0.0271
AGATGATA	0.175
ACTACTCC	0.226
AAATCCGC	-0.0542

Sequence	PBM E-score
CGTTATAA	0.135
ATAAATTG	0.268
AATCCCAG	0.0474
CAATTCCC	0.072
CATAGGGA	-0.0219
ATATAACA	0.309
AAAATGAT	0.342
GCATTCGA	0.0434
CGGAGTAA	0.483
ACTTCTCA	-0.033
CGGGGTTA	0.382
ATTGCTGA	-0.0342
CATAATTA	0.317
AGGAATTC	-0.203
TGGACTAA	-0.104
AAGCACGC	-0.122
ACTCCGAT	0.491
